Measured values reported in the supplement of paper PMC8975748.
Counter-ions that a name gives are not always drawn.

Test system: Saccharomyces cerevisiae BY4741 SeMeCo community
Assay: z-score of subpopulation abundance vs DMSO median, subpopulation auxotrophic for HU; higher = larger share of this subpopulation than in DMSO controls
Settings: 10 µM; 24 h; SM minimal medium; subpopulation (auxotrophy): HU
How it was run: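 Cells of a Saccharomyces cerevisiae BY4741 community, carrying four plasmids that each restored one auxotrophy and encoded a distinct fluorescent protein, were pre-grown overnight to OD600 1.0 and diluted to 0.3. A 70 µl volume was added to 384-well plates acoustically predosed with library drugs (10 µM final) and grown 24 h in minimal SM medium. After paraformaldehyde fixation, automated confocal microscopy was used, with single-auxotroph fluorescent strains for thresholds and autofluorescence correction. The abundance of each subpopulation was scored as a z-score against the vehicle-well median.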

| SMILES | z-score of subpopulation abundance |
| --- | --- |
| OCc1ccccc1O[C@@H]1O[C@H](CO)[C@@H](O)[C@H](O)[C@H]1O [Salicin] | -0.9 |
| CC(=O)OCC(CCn1cnc2cnc(N)nc21)COC(C)=O [Famciclovir] | -0.39 |
| CC[C@H]1OC(=O)[C@H](C)[C@@H](O[C@H]2C[C@@](C)(OC)[C@@H](O)[C@H](C)O2)[C@H](C)[C@@H](O[C@@H]2O[C@H](C)C[C@H](N(C)C)[C@H]2O)[C@](C)(O)C[C@@H](C)[C@@H]2N[C@@H](COCCOC)O[C@H]([C@H]2C)[C@]1(C)O [Dirithromycin] | -0.26 |
| NNc1nncc2ccccc12 [Hydralazine HCl] | 0.18 |
| COc1cccc2c1C(=O)c1c(O)c3c(c(O)c1C2=O)CC(O)(C(=O)CO)CC3OC1CC(N)C(O)C(C)O1 (stereo unspecified) [Doxorubicin (Adriamycin) HCl] | 8.36 |
| CCN1CCCC1CNC(=O)c1cc(S(N)(=O)=O)ccc1OC (stereo unspecified) [Sulpiride] | -0.14 |
| CCCN[C@H]1CCc2nc(N)sc2C1 [Pramipexole] | 1.27 |
| Cc1c(Nc2ncccc2C(=O)O)cccc1C(F)(F)F [Flunixin Meglumin] | -0.19 |
| CO[C@H]1C[C@@H]2CC[C@@H](C)[C@@](O)(O2)C(=O)C(=O)N2CCCC[C@H]2C(=O)O[C@H]([C@H](C)C[C@@H]2CC[C@@H](OP(C)(C)=O)[C@H](OC)C2)CC(=O)[C@H](C)/C=C(\C)[C@@H](O)[C@@H](OC)C(=O)[C@H](C)C[C@H](C)/C=C/C=C/C=C/1C [Ridaforolimus (Deforolimus, MK-8669)] | 25.9 |
| C#C[C@]1(OC(C)=O)CC[C@H]2[C@@H]3CCC4=C[C@@H](OC(C)=O)CC[C@@H]4[C@H]3CC[C@@]21C [Ethynodiol diacetate] | -0.23 |
| Cc1onc(-c2ccccc2)c1-c1ccc(S(N)(=O)=O)cc1 [Valdecoxib] | -0.23 |
| COc1ccc(Cc2cnc(N)nc2N)cc1OC [Diaveridine] | -0.25 |
| O=C(O)c1cc(=O)c2c(OCC(O)COc3cccc4oc(C(=O)O)cc(=O)c34)cccc2o1 [Disodium Cromoglycate] | 0.68 |
| Clc1ccc(C(Cn2ccnc2)OCc2c(Cl)cccc2Cl)c(Cl)c1 (stereo unspecified) [Isoconazole nitrate] | 11.7 |
| CCCCCCCCN=C(N)NC(N)=NCc1ccc(Cl)c(Cl)c1 [Olanexidine Hydrochloride semihydrate] | 5.71 |
| Nc1nc(N)nc(-c2cc(Cl)ccc2Cl)n1 [Irsogladine] | -0.69 |
| NC(=O)c1ncn([C@@H]2O[C@H](CO)[C@@H](O)[C@H]2O)n1 [Ribavirin] | 0.42 |
| CN1C2CCCC1CC(NC(=O)c1nn(C)c3ccccc13)C2 (stereo unspecified) [Granisetron] | -0.71 |
| CCC[C@@H]1C[C@@H](C(=O)N[C@@H]([C@H]2O[C@H](SC)[C@H](O)[C@@H](O)[C@H]2O)[C@@H](C)O)N(C)C1 [Lincomycin HCl] | -0.73 |
| CCc1c2c(nc3ccc(OC(=O)N4CCC(N5CCCCC5)CC4)cc13)-c1cc3c(c(=O)n1C2)COC(=O)[C@]3(O)CC [Irinotecan HCl Trihydrate] | -0.6 |
| Cc1[nH]c(=O)c(C#N)cc1-c1ccncc1 [Milrinone] | -0.62 |
| C[C@@H](O)[C@H]1C(=O)N2C(C(=O)O)=C(S[C@@H]3CN[C@H](C(=O)Nc4cccc(C(=O)O)c4)C3)[C@H](C)[C@H]12 [Ertapenem sodium] | -0.53 |
| CN(C)CCc1c[nH]c2ccc(C[C@H]3COC(=O)N3)cc12 [Zolmitriptan] | -1.01 |
| Clc1ccc(C(Cn2ccnc2)OCc2ccsc2Cl)c(Cl)c1 (stereo unspecified) [Tioconazole] | 10.2 |
| CN1CCOC(c2ccccc2)c2ccccc2C1 (stereo unspecified) [Nefopam HCl] | 0.21 |
| C[C@]1(Cn2ccnn2)[C@H](C(=O)O)N2C(=O)C[C@H]2S1(=O)=O [Tazobactam] | 0.31 |
